Test results as given in the supplement of paper PMC6555819.

How the values were obtained:
Test in all cases: PBM binding z-score (relative to random genomic background probes); higher = stronger binding; sequences stand for … in GC…GCGATTGACAGCGTAGAATGAAGG
[1] = system: PPARg:RXRa DBDmut IVT, anti-RXR (DBD mutation: RXRa K156A/R161A, NR concentration 270 nM, RXRa partner concentration 90 nM)
How it was run: (§1)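 The probes on custom Agilent 4×180K protein-binding microarrays were double-stranded, with 34-nt variable regions bearing direct-repeat seeds, single-nucleotide variants, half-site ablations and random human genomic background sequences. Incubation lasted 1 h with ligand-free nuclear receptor dimers in PBS pH 7.4, 2% milk, 0.02% Triton X-100, 1 mM DTT, 0.2 mg/mL BSA and 0.4 mg/ml salmon testes DNA. Antibodies against each partner (one per run) detected bound dimers, and fluorescence scans were regression-normalized. Binding z-scores take the random background probes as reference.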

[2] = system: PPARg:RXRa IVT, anti-PPARg (NR concentration 270 nM, RXRa partner concentration 90 nM)
How it was run: as §1

[3] = system: PPARg DBDmut:RXRa IVT, anti-PPARg (DBD mutation: PPARg1 K132A/R137A, NR concentration 270 nM, RXRa partner concentration 90 nM)
How it was run: as §1

[4] = system: PPARg DBDmut IVT, anti-PPARg (DBD mutation: PPARg1 K132A/R137A, NR concentration 270 nM)
How it was run: as §1

[5] = system: PPARg homodimer (NR concentration 180 nM)
How it was run: as §1

[6] = system: PXR:RXRa (NR concentration 270 nM, RXRa partner concentration 90 nM)
How it was run: as §1

[7] = system: PXR homodimer (NR concentration 270 nM)
How it was run: as §1

[8] = system: RARa:RXR (NR concentration 270 nM, RXRa partner concentration 90 nM)
How it was run: as §1

[9] = system: RARa homodimer (NR concentration 270 nM)
How it was run: as §1

[10] = system: RARb:RXRa (NR concentration 270 nM, RXRa partner concentration 90 nM)
How it was run: as §1

[11] = system: RARb homodimer (NR concentration 270 nM)
How it was run: as §1

[12] = system: RARg:RXRa (NR concentration 270 nM, RXRa partner concentration 90 nM)
How it was run: as §1

[13] = system: RARg homodimer (NR concentration 270 nM)
How it was run: as §1

[14] = system: RXRa DBDmut IVT, anti-RXR (DBD mutation: RXRa K156A/R161A, NR concentration 90 nM)
How it was run: as §1

[15] = system: RXRa homodimer (NR concentration 180 nM)
How it was run: as §1

[16] = system: THRa:RXRa (NR concentration 90 nM, RXRa partner concentration 90 nM)
How it was run: as §1

[17] = system: THRa homodimer (NR concentration 90 nM)
How it was run: as §1

[18] = system: VDR homodimer (NR concentration 270 nM)
How it was run: as §1

Sequence	PBM binding z-score [1]	PBM binding z-score [2]	PBM binding z-score [3]	PBM binding z-score [4]	PBM binding z-score [5]	PBM binding z-score [6]	PBM binding z-score [7]	PBM binding z-score [8]	PBM binding z-score [9]	PBM binding z-score [10]	PBM binding z-score [11]	PBM binding z-score [12]	PBM binding z-score [13]	PBM binding z-score [14]	PBM binding z-score [15]	PBM binding z-score [16]	PBM binding z-score [17]	PBM binding z-score [18]
TCCGCTAGGTCAGTTGGTCAGCTAACGAGCTGCC	2.32	2.55	-0.0326	-0.848	0.175	0.233	-0.744	0.687	-0.7	3.44	2.85	2.77	3.75	0.733	1.01	1.27	0.178	-0.514
ATCGAAAGGTCGTGAGGCGAGTATACAGAAAGGC	0.466	1.91	1.82	1	1.5	2.96	0.0504	3.69	0.41	4.1	2.55	4.39	3.91	1.28	5.34	2.49	-0.00887	0.582
ATCGAAAGGTCGACGAGGTGAGGATACACCGTTT	0.8	2.39	0.388	0.42	1.72	2.77	0.496	3.52	0.262	3.98	3.11	4.27	4.37	1.15	4.45	4.09	2.24	1.2
ACTCGGAGGACAAAGGTCAGATCTACGCCAGTGA	0.776	3.13	0.263	-0.358	2.46	3.86	0.325	4.45	1.42	4.33	4.47	5.88	5.52	1.38	4.78	3.36	0.695	1.27
GCTTGTAGATCAAGGTTAAGAAAGACTAAGCTAA	0.698	1.3	-0.233	0.273	0.452	0.314	-0.212	0.726	-0.0899	0.759	0.0928	0.389	0.229	-0.146	0.904	1.14	-0.422	-0.377
ACTATTAGTTGAGACGAGGGTAACCGATAGGTTG	0.111	0.339	0.757	0.539	0.211	0.245	0.43	0.64	0.125	0.342	0.218	0.256	0.596	0.227	0.443	1.55	-0.208	0.283
TAACCAAGGTGAGCTGAGGTCGTTGATCCAACTC	0.67	1.99	-0.13	0.366	-0.0916	4.88	0.136	1.74	-0.541	1.81	1.63	1.33	0.926	-0.0437	1.58	4.65	1.86	1.81
TAGCCTAGGTCATGGGCCAGCATACCACGCGAAC	1.68	3.04	0.798	-0.0378	1.22	1.38	-0.554	2.74	-0.41	3.79	2.95	4.29	4.36	-0.00159	3.28	3.04	0.897	0.227
ATCTCTTGGTAAAGTTCAGTGAAAGATCGATAGA	0.216	0.63	1.4	1.94	1.76	2.41	2.31	1.63	1.65	2.82	2.41	2.08	2.53	2.06	1.04	0.889	0.154	2.21
GATACAGGGTCAGCTAAAGGCCAGAGTATGGAAA	1.25	2.78	0.576	-0.417	2.2	2.68	-0.205	4.25	0.412	4.26	3.61	6.61	5.01	0.751	4.45	3.02	0.329	0.806
TCTATTAGTTGATTAGGGCACCCGAAACAGCGGA	2.25	1.68	0.695	1.2	1.1	0.419	0.671	0.573	1.64	0.873	0.537	0.623	0.797	1.22	0.445	0.654	0.582	0.203
CCTCGGAGGACAGAAGGTGAGAGCTGTCCGCTTT	-0.327	0.0317	-1.56	-1.59	0.19	-0.301	-0.684	0.317	-0.413	1.09	1.05	0.543	0.503	-0.26	-0.253	0.747	-0.514	-0.603
ACACACAGGTGATGAAGGTAACTCAGGCTATCAT	0.704	1.02	0.73	0.679	0.0611	-0.0363	0.251	0.28	0.957	0.355	0.43	0.435	0.664	0.355	0.276	1.06	0.194	0.17
ACTATTAGTTGAGACGACGGCAACCGATAGGTTG	-0.317	-0.0579	0.669	0.567	0.0844	-0.384	-0.0364	-0.302	0.521	-0.0586	-0.491	0.00753	0.223	-0.0527	0.0138	-0.529	-0.596	-0.117
GCTAGTTGGTCAGTAAAACGTCACACACCGGTCG	0.256	0.168	0.0879	-0.472	-0.368	-0.432	-0.66	-0.372	-0.12	0.305	0.309	-0.139	0.216	-0.207	-0.264	-0.444	-0.619	-0.255
CAAACTAGGTCAAGGTCAAAGTTGGTTTGTGCCA	8.46	8.73	4.69	4.12	4.93	5.28	2.75	5.45	1.94	5.19	5.15	6.1	6.67	3.1	6.01	4.39	3.85	4.14
